Test results from PubChem BioAssay AID463173 (ICCB-Longwood Screening Facility, Harvard Medical School, 2010).
Screen size: about 52,000 compounds; about 1,700 (3.3%) were called active. What follows is part of a selection rich in actives, with near analogues and random picks from the rest. Unmarked numbers belong to inactive results. Rule as the data show it: active = survival mostly below about 52% (no sharp cut-off); inactive = mostly above about 56%.

system: Wild type; assay: growth inhibition of S. aureus wild type versus tarO mutant, primary screen, teichoic acid synthesis inhibitors, RN4220, OD600 (AID 463173); details: S. aureus RN4220 wild type/DeltatarO growth, OD600, 18 h, active compounds read low, screened at 18.75 µg/mL (by protocol)

Compound	survival
CC(=O)c1ccc(NC(=O)c2cccc(NC(=O)N3CCSc4ncccc43)c2)cc1	55%
CCc1ccc(NC(=O)COC(=O)CCCC2=NS(=O)(=O)c3ccccc3N2)cc1	129%
O=C(Nc1ccc(Cl)cc1)c1ccc2oc(=O)n(Cc3ccccc3)c2c1	63%
CCc1ccc2oc(C(=O)NCCc3ccc(OC)c(OC)c3)cc(=O)c2c1	83%
O=C(CSC1=Nc2ccccc2N=C(c2ccc(F)cc2)C1)NCc1ccc(F)cc1	83%
CC1=C(C(=O)Nc2ccc(C)cc2C)C(c2cccs2)n2nc(SCc3cccc(C)c3)nc2N1 (centres undefined)	126%
Cc1cc(C)c(Cn2c(C(O)c3ccccc3)nc3ccccc32)c(C)c1 (centres undefined)	11% (active)
CCOc1ccccc1-c1nc(-c2ccc(-c3ccccc3)nc2OCC)no1	-1% (active)
COc1ccc(CNC(=O)c2cc(=O)[nH]c3ccc(S(=O)(=O)N4CCCC4)cc23)c(OC)c1	60%
COc1ccc(-n2ccnc(NCc3cccs3)c2=O)cc1OC	80%
COc1cccc(NC(=O)CSc2nc3ccccc3nc2N2CCOCC2)c1	67%
CCOC(=O)c1ccc(NC(=O)CN2C(=O)c3cccnc3Sc3ccccc32)cc1	66%
CCOc1ccc(CCNC(=O)C2CCN(c3ncnc4c3nc3n4CCCCC3)CC2)cc1	119%
CCOC(=O)C1=C(C)NC(=O)NC1c1c(O)ccc2ccccc12 (centres undefined)	111%
COc1ccccc1CNC(=O)CCS(=O)(=O)c1ccc2c(c1)CC(C)N2C(=O)C1CC1 (centres undefined)	0% (active)
CC(C)c1ccc(NC(=O)c2cccc3c2C(=O)N(C2CCCCC2)C3)cc1	1% (active)
CCOc1ccc(-c2c(C)nn3c(C)c(C(=O)NCc4ccc(Cl)cc4)cnc23)cc1OCC	123%
CCc1ccc(Cn2c(CNS(=O)(=O)c3ccc(C)c(C)c3)nc3cccnc32)cc1	71%
COc1cc(C2CC(=O)N(Cc3ccc(F)cc3)c3ccccc3S2)cc(OC)c1OC (centres undefined)	72%
CCCCOc1ccc(CNC(=O)c2cnc3sc(N4CCC(C)CC4)nn3c2=O)cc1	127%

Compound	survival
O=C(Nc1ccc(C(=O)OCc2cc(=O)n3c4c(sc3n2)CCCC4)cc1)c1cccc(F)c1	81%
COc1cccc(N2CCN(S(=O)(=O)c3ccc(-c4ccno4)cc3OC)CC2)c1	57%
COc1cc(Cl)c(C)cc1NC(=O)c1nn(C)c2c1CSc1ccccc1-2	85%
O=[N+]([O-])c1ccc(O)c(-c2ccnc3cc(-c4ccccc4)nn23)c1	29%
CCc1ccc(NC(=O)C(CC)n2nnc(C(=O)OC)c2C(=O)OC)cc1 (centres undefined)	-1% (active)
COc1ccc(-c2ccc(/C=N/NC(N)=O)o2)cc1	114%
COc1ccccc1-c1ncnn1-c1sc2c(c1C#N)CCCCC2	1% (active)
Cc1nc(-c2ccc(C)c(N3CCN(C(=O)Nc4ccc(Br)cc4)CC3)c2)no1	-1% (active)
Cc1cccc(OC(=O)c2snnc2C)c1C	80%
CCOc1ccc(-c2c(C)nn3c(C)c(C(=O)Nc4ccccc4C(=O)OC)cnc23)cc1OCC	-6% (active)
COc1ccc(NC(=O)Nc2cccc(-c3cn4cccnc4n3)c2)cc1	77%
CCCc1nc2sc3c(N4CCCCC4)ncnc3c2c2c1CCCC2	13% (active)
Cc1cccc(CNC(=O)Cn2ccc3cc(S(=O)(=O)N4CCC(C)CC4)ccc32)c1	67%
O=C(CSc1nnc(NC(=O)Nc2ccccc2)s1)Nc1cccc(F)c1	75%
Cc1ccc(NCc2nc3ccccc3n2CCOc2ccccc2C)cc1	-20% (active)
Nc1nc2cc3c(cc2s1)OCCO3	113%
CCCn1c2ccccc2c2cnn(CC(=O)NCc3ccccc3Cl)c(=O)c21	120%
Cc1ccc2[nH]c(=O)c3cc(C(=O)N(C)c4ccc(Br)cc4)sc3c2c1	81%
Cc1ccc(-c2ccc(=O)n(CC(=O)NCCc3ccccc3)n2)cc1	65%
Cc1ccc(CNc2ncnc3c2nnn3C)cc1	49%

Compound	survival
O=C(c1noc2c1CCCCC2)N1CCN(c2ccc(Cl)cc2)CC1	73%
CC(C)(C)c1ccc(C(=O)NC2CCNCC2)cc1	108%
O=C(C1c2ccccc2Oc2ccccc21)N1CCCCC1	103%
COc1ccc(-c2nc(SCC(=O)Nc3ccccc3)c(-c3ccc(F)cc3)[nH]2)cc1OC	58%
Cc1ccc(C(=O)CC2(O)C(=O)N(Cc3ccccc3F)c3ccccc32)cc1 (centres undefined)	71%
CCOc1ccc(NCc2nc3ccccc3n2CCOc2ccc(C)cc2)cc1	-20% (active)
Cc1cccc(CN2C(=O)c3ccccc3Sc3ccc(C(=O)NCc4ccco4)cc32)c1	75%
CCOC(=O)c1cc(-c2ccccc2)n(-c2cccc(C(=O)Nc3cccc(SC)c3)c2)c1C	0% (active)
COC(=O)c1c(NC(=O)C(C)Oc2ccc(Cl)cc2Cl)sc2c1CCCC2 (centres undefined)	57%
CC(=O)NC1N=C(C)N(c2ccccc2)C1=O (centres undefined)	101%
O=C(Nc1ccc(C(=O)OCc2cc(=O)n3nc(C4CC4)sc3n2)cc1)c1ccccc1	70%
Cc1cccc(NC(=O)c2ccc3c(c2)CCN3S(=O)(=O)c2ccccc2)c1C	84%
Cc1cccc(CNC(=O)C2CCN(c3nc4ccc(Cl)cc4[nH]3)CC2)c1	79%
COCCCNC(=O)c1ccc(CSc2nc3cccnc3n2Cc2ccc(OC)cc2)cc1	94%
COc1ccc(-c2cc(C(=O)Nc3c(Cl)cccc3Cl)no2)cc1OC	79%
COc1ccc(CNC(=O)CCCn2ccc3cc(S(=O)(=O)N4CCCC4)ccc32)cc1	75%
CCn1c(=O)n(-c2ccc3c(c2)OCO3)c2nc(-c3ccc(C(C)C)cc3)nc(C(N)=O)c21	130%
CCOc1ccc(CN2CCN(C(=O)c3ccco3)CC2)cc1	103%
CCOC(=O)c1ccc(N2C(=O)c3n[nH]c(-c4cccs4)c3C2c2ccc(C)cc2)cc1 (centres undefined)	66%
